Assay [1] is described as follows: NCI Yeast Anticancer Drug Screen. Data for the rad50 strain (AID 155).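 Note: 0% = growth of vehicle-only cultures of the same strain.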 The note with it: S. cerevisiae rad50 strain growth inhibition; at 50.0 µM; stronger effect = higher value. The essentials: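 Yeast carrying a defined DNA repair defect were exposed to test compounds, and growth was compared with vehicle-treated controls to give percent inhibition.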
Assay [2] is described as follows: NCI Yeast Anticancer Drug Screen. Data for the sgs1 mgt1 strain (AID 161).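 Note: 0% = growth of cultures given vehicle only.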 The note with it: S. cerevisiae sgs1 mgt1 strain, at 50.0 µM, stronger effect = higher value. The gist of the method: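 Genetically altered yeast, compound exposure, growth inhibition relative to vehicle.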
Assay [3] can be described thus: NCI Yeast Anticancer Drug Screen. Data for the cln2 rad14 strain (AID 165).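 Note: 0% = growth equal to vehicle treated cultures.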 The note with it: S. cerevisiae cln2 rad14 strain, at 50.0 µM, stronger effect = higher value. The essentials: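 Each compound was tested on cln2 rad14 yeast. Inhibition of growth was calculated against vehicle-exposed controls.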
Assay [4] in a line: NCI Yeast Anticancer Drug Screen. Data for the bub3 strain (AID 167). Conditions: S. cerevisiae bub3 mutant strain, at 50.0 µM, stronger effect = higher value. The gist of the method:
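Compounds were applied to a genetically altered yeast strain carrying a cell-cycle control defect. Growth inhibition was scored against vehicle-treated controls.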

A short description of assay [5]: NCI Yeast Anticancer Drug Screen. Data for the mlh1 rad18 strain (AID 175). Conditions: S. cerevisiae mlh1 rad18 strain growth inhibition; at 50.0 µM; stronger effect = higher value. The essentials: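 Vehicle-treated cultures served as the reference for growth inhibition in a yeast strain carrying DNA damage repair alterations exposed to each compound.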

The panel holds about 79,000 compounds, 15% with a hit somewhere; the sample as a whole holds those more often. A number with no mark means an inactive call. Calls of active or inactive are those of the source. Cut-off read from the data, not from the text of the source: active = growth inhibition above about 70%; inactive = the rest.

Turning to `CC1(C)COC(C)(Cc2ccccc2)OC1`, the growth inhibition in assay [1] is -5.9%; in assay [2], -15.7%; in assay [3], -65.3%; in assay [4], -22.1%; in assay [5] it was -11.7%.

`N#CC(C#N)=C1CCNCC1`: the growth inhibition in assay [1] was -12.8%; in assay [2], -6.3%; in assay [3] it was -8.35%; in assay [4], 3.65%; in assay [5], 0.9%.

Consider `Cc1cc(C)nc(NS(=O)(=O)c2ccc(Nc3c4ccc(Cl)cc4nc4c(C(=O)NCCN(C)C)cccc34)cc2)n1`, for which the growth inhibition in assay [1] is 0%; in assay [2] it was -5.05%; in assay [3], 1.4%; in assay [4], 30.8%; in assay [5] it was 6.95%.

Regarding `O=C1CN(c2ccccc2)CC(=O)N2C(c3ccccc3)CCCN12` (stereo not given), the growth inhibition in assay [1] was 22.3%; in assay [2], -6.05%; in assay [3], 26.2%; in assay [4], 24.4%; in assay [5] it was 3.35%.

As for `CC12CCC(/C(=N/O)C1=O)C2(C)C` (stereo not given), the growth inhibition in assay [1] is 2.15%; in assay [2], 1.1%; in assay [3] it was -74.5%; in assay [4] it was -1.8%; in assay [5] it was 4.25%.

For `Cc1cc(C)c(NS(=O)(=O)c2ccc(Cl)cc2)cc1C`, the growth inhibition was 94.5% (active) in assay [1]; 92.2% (active) in assay [2]; 70% in assay [3]; 87.6% (active) in assay [4]; 90.5% (active) in assay [5].

In the case of `N#C/C(=C\c1ccccc1)c1cccc(Cl)c1`, the growth inhibition was -32.2% in assay [1]; -13.3% in assay [2]; -97.1% in assay [3]; 13.8% in assay [4]; -12.7% in assay [5].

As for `CC(C)(O)C(O)(c1ccccc1)c1ccccc1`, the growth inhibition in assay [1] was 2.65%; in assay [2] it was 16.7%; in assay [3] it was 6.5%; in assay [4] it was 5.95%; in assay [5], 12.8%.

`CCCCCCC(C)N1C(=O)c2ccccc2C1=O` (stereo not given): the growth inhibition in assay [1] was 6.25%; in assay [2], 4.75%; in assay [3] it was -39.1%; in assay [4], 0.7%; in assay [5], -8.4%.

For the molecule `O=C1CC[C@H]2[C@@H]3N1c1ccccc1[C@@]31CCN3C/C(=C/CBr)[C@@H]2C[C@H]31`, the growth inhibition was 21.4% in assay [1]; 6.25% in assay [2]; 19.4% in assay [3]; -1.8% in assay [4]; 11.1% in assay [5].

For `CNC1C(CO)OC(n2cnc3c(=O)[nH]cnc32)C1O` (stereo not given), the growth inhibition in assay [1] was 12.2%; in assay [2], -11.4%; in assay [3], -9.1%; in assay [4], -9.2%; in assay [5], 13.6%.

Take `Cc1cc(C)n(C2OC(CO)C(O)C(O)C2O)c(=S)c1C#N` (stereo not given): the growth inhibition in assay [1] was 21.1%; in assay [2], 29.6%; in assay [3], 5.4%; in assay [4] it was 8.4%; in assay [5], 35.4%.

`CN1CCN(C2CCCc3ccccc3C2=O)CC1` (stereo not given): the growth inhibition in assay [1] is 21.9%; in assay [2] it was 4.75%; in assay [3], -36%; in assay [4], -15.5%; in assay [5], 13.4%.

For `CC1CCC(=O)C(C(=O)CC2CC(=O)NC(=O)C2)C1` (stereo not given), the growth inhibition in assay [1] was 31.6%; in assay [2] it was 19.7%; in assay [3], -30.3%; in assay [4] it was 2.3%; in assay [5], 4.55%.

Consider `Cc1cc2c(C(C)C)c(O)c(O)c(C=NCc3ccc(Br)cc3)c2c(O)c1-c1c(C)cc2c(C(C)C)c(O)c(O)c(C=NCc3ccc(Br)cc3)c2c1O`, for which the growth inhibition was -5.6% in assay [1]; 26.6% in assay [2]; -22.1% in assay [3]; -9.15% in assay [4]; 27.8% in assay [5].

For `CCOC(=O)c1cc(=O)c2cccc(C)c2[nH]1`, the growth inhibition in assay [1] was 2.3%; in assay [2], -0.95%; in assay [3], -9.3%; in assay [4], -2%; in assay [5], 20.6%.

`CC1(C)C2C=CC1(C)C1(CC2)OCCO1` (stereo not given): the growth inhibition in assay [1] is 10.5%; in assay [2], -20.5%; in assay [3] it was 20.8%; in assay [4], -55.8%; in assay [5], -115%.

Regarding `N#CCCC1C(C#N)C2CC1C1C3C=CC(C3)C21` (stereo not given), the growth inhibition in assay [1] was 9.1%; in assay [2], 30.5%; in assay [3] it was 28.5%; in assay [4] it was -4.5%; in assay [5] it was 26.2%.

With `Clc1ccccc1CSc1cnnc(SCc2ccccc2Cl)c1SCc1ccccc1Cl`, the growth inhibition in assay [1] is -0.1%; in assay [2], 6.4%; in assay [3], 22.9%; in assay [4] it was 10.7%; in assay [5] it was 27.6%.

Take `Cn1c(=O)c2[nH]c(Br)nc2n(C)c1=O`: the growth inhibition is -12% in assay [1]; 5.4% in assay [2]; -4.25% in assay [3]; 13.3% in assay [4]; -12.2% in assay [5].

As for `CS(=O)(=O)CC1=Nc2nnc(CCCCCCCc3nnc4n3C(=O)C(CS(C)(=O)=O)=N4)n2C1=O`, the growth inhibition is -17% in assay [1]; 5.55% in assay [2]; -12.1% in assay [3]; -5.15% in assay [4]; -7.95% in assay [5].

Consider `COc1cc(/C=N/NC(N)=O)cc(OC)c1O`, for which the growth inhibition is -0.6% in assay [1]; -34.4% in assay [2]; -14.6% in assay [3]; 33.3% in assay [4]; -4.75% in assay [5].

With `CC1CCC2C(C(=O)O[C@H]3C4CCO[C@@H](OC5OC(CO)C(O)C(O)C5O)C4[C@@]4(CO)O[C@@H]34)=CO[C@@H](OC3OC(CO)C(O)C(O)C3O)C12` (stereo not given in full), the growth inhibition in assay [1] was 16.4%; in assay [2], 5.9%; in assay [3], 22.2%; in assay [4], 22.6%; in assay [5], 19.6%.

The values above are taken from PubChem BioAssay (NCI).
